PTAP-TSG101 blk – qHTS Validation Assay for Inhibitors of HIV-1 Budding by Blocking the Interaction of PTAP/TSG101: Sytravon Library Screen; 44,000 tested, under 10 active; Potency, µM (highest dose often 115 µM), hits mostly inhibitors; AID 1347069, 2019; Fluorescence polarization, FITC-PTAP peptide/Tsg101, 20 min; also: potency is read from the fitted curve at half-maximal effect; 0% is about no effect
Target sequence (Q99816 whole entry, looked up): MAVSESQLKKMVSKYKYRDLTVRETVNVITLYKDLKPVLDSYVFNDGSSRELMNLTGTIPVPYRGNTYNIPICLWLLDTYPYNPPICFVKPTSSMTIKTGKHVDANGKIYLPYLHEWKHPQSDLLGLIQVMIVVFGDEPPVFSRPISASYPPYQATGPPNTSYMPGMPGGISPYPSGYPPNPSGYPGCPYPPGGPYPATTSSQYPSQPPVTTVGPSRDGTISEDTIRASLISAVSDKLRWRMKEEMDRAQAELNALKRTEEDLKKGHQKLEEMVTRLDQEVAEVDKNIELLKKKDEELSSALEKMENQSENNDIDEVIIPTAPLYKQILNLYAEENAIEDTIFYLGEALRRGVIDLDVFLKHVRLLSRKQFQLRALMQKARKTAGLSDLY
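Read-out is FITC fluorescence polarization. Compounds were added to Tsg101 binding domain (10 uM final), then FITC-PTAP peptide (50 nM final), 20 min at r.t. Total S+P intensity flags fluorescent compounds.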
HTT prom inh – Primary qHTS for Identification of Small Molecule Inhibitors of Huntingtin Promoter Activity; AID 1508623, 2021; hit rate 0.93% among 48,000; Potency, µM (highest dose often 57.5 µM), without a hit: at the top dose activity change, negative = inhibition, usual class: inhibitors; HEK293 HTT promoter firefly luciferase reporter, 24 h; also: potency is read from the fitted curve at half-maximal effect; nearly all actives have a fitted effect of over 50% in size
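Quantitative HTS used concentration series of up to 57.5 uM final on HEK293 luciferase reporter cells, 24 h at 37 degrees C. Readout was Dual-Glo firefly luminescence.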
GALK inhibitor – qHTS Assay for Inhibitors of Human Galactokinase (GALK): NCGC Sytravon Library Screen; P51570; recombinant GALK, Kinase-Glo ATP luminescence, 1 h; Potency, µM (highest dose often 57.5 µM), for inactives: at the top dose activity, negative = inhibition, usual class: inhibitors; 44,000 tested, under 10 active; AID 1347072, 2019;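 also: plate controls were full GALK reaction for no effect and reaction lacking GALK for full effect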
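Reactions with and without enzyme served as controls. GALK at 5 nM phosphorylates 100 uM galactose using 35 uM ATP (HEPES pH 8.0, Mg2+) for 1 h at RT, with luminescence read 10 min after adding Kinase-Glo Plus.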
HTT-AS promoter – Primary qHTS for Identification of Small Molecule Activators of Huntingtin-Antisense Promoter Activity. HEK293 HTT-AS promoter firefly luciferase reporter, 24 h; response scale: percent change from vehicle, -100% = no light. Potency, µM (highest dose often 57.5 µM), for the others: at the highest dose activity change, positive = activation, most hits filed as activators. hit rate 0.24% among 48,000. AID 1508624, 2021; also: potency is read from the fitted curve at half-maximal effect; nearly all actives have a fitted effect of over 55% in size
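Firefly luciferase readout (Dual-Glo, 10 min RT) after 24 h, 37 °C compound exposure (final up to 57.5 uM) of HEK293 reporter cells cultured 24 h beforehand; PTC124 at 50 uM final as control inhibitor; activity scaled vehicle 0%, zero RLU -100%.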
B2AR arrestin ag – qHTS assay of beta-arrestin-biased ligands of beta2-adrenergic receptor: NCGC Sytravon Library Screen | AID 1347077, 2019 | 44,000 tested, under 10 active | Beta-2 adrenergic receptor (Homo sapiens), P07550 | Potency, µM (highest dose often 46.1 µM), actives largely listed as activators | HTLA Tango cells, beta-arrestin recruitment, luciferase luminescence, 18 h;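 also: potency is read from the fitted curve at half-maximal effect; 0% = DMSO and full agonism = EC100 isoproterenol or metaproterenol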
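First, Tango cells carrying beta2-AR and beta-arrestin fusions received compound up to 46 microM. After 18 hr at 37 degrees C, luciferase substrate was added for 15 minutes, then luminescence gave %Activity for curve fitting.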
NTMT1 inhibitor – Primary qHTS for Inhibitors of N-terminal methyltransferase 1 (NTMT1): MTaseGlo Assay | hit rate 2.5% among 59,000 | Potency, µM (series often up to 114 µM), for inactives: at the highest dose activity change, negative = inhibition, most hits filed as inhibitors | N-terminal Xaa-Pro-Lys N-methyltransferase 1 (Homo sapiens), Q9BV86 | NTMT1 MTase-Glo SAH luminescence, purified enzyme;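 also: potency is read from the fitted curve at half-maximal effect; plate controls were DMSO vehicle for no effect and no enzyme for full effect; nearly all actives have a fitted effect of over 65% in size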
* hit, by the source's call; ! = not active in a repeat; [ ] = another dose, or the depositor's remark. Only a selection was taken, and hits are over-represented in it overall. Calls follow the shape of the dose curve; as a rule, active = well fitted curve in the direction sought with a large enough effect; inconclusive = small, poorly fitted or top-dose-only effect, or another doubt; inactive = no such curve, though single readings can be large; an effect the other way counts as inactive or inconclusive.

What do the screens show for `COc1ccc2oc(=O)c(C(=O)Nc3cccc(C(=O)O)c3)cc2c1`?
PTAP-TSG101 blk: inactive; HTT prom inh: 3.98µM*; GALK inhibitor: 1.8%; HTT-AS promoter: inconclusive; B2AR arrestin ag: inactive; NTMT1 inhibitor: -8.6%

Results for NC(=NCCCCCCN=C(N)N=C(N)Nc1ccc(Cl)cc1)N=C(N)Nc1ccc(Cl)cc1 ?
HTT prom inh: 32.1%; HTT-AS promoter: -8.5%; NTMT1 inhibitor: 35.5µM*!

Results for CC(C)CCNC(=O)c1c[nH]c2ccc(S(=O)(=O)Nc3cccc(C(F)(F)F)c3)cc2c1=O ?
PTAP-TSG101 blk: inactive; HTT prom inh: inconclusive; GALK inhibitor: 0.3%; HTT-AS promoter: -40.1%; B2AR arrestin ag: inactive; NTMT1 inhibitor: 2.4%

Results for O=C(O)C1(C(=O)O)CCC1.[NH2-].[NH2-].[Pt+2] ?
HTT prom inh: 0.0%; HTT-AS promoter: -4.9%; NTMT1 inhibitor: 17.8µM*

How did O=C(Nc1ccc(F)cc1)c1ccc(Cn2nc(N3CCN(c4ccccc4)CC3)ccc2=O)o1 do in these assays?
PTAP-TSG101 blk: inactive; HTT prom inh: 14.1µM*; GALK inhibitor: 0.0%; HTT-AS promoter: -42.0%; B2AR arrestin ag: inactive; NTMT1 inhibitor: -6.1%

How did C[n+]1cc2c3c(ccc2c2ccc4cc5c(cc4c21)OCO5)OCO3 do in these assays?
HTT prom inh: 2.82µM*; HTT-AS promoter: -93.4%[25.1 µM]; NTMT1 inhibitor: inconclusive

How did CC1CCN(c2nnc(-n3cccc3CNc3cccc(F)c3)s2)CC1 do in these assays?
PTAP-TSG101 blk: inactive; HTT prom inh: 5.62µM*; GALK inhibitor: 1.1%; HTT-AS promoter: -71.1%; B2AR arrestin ag: inactive; NTMT1 inhibitor: 8.4%

Results for CCOC(=O)C1=C(CN2CCN(c3ccc(C)cc3C)CC2)NC(=O)NC1c1ccc(OC)cc1 (stereo not given) ?
PTAP-TSG101 blk: inactive; HTT prom inh: 28.2µM*; GALK inhibitor: -0.2%; HTT-AS promoter: -37.1%; B2AR arrestin ag: inactive; NTMT1 inhibitor: -0.1%

Results for CCOC(=O)C1CCN(S(=O)(=O)c2cc(-c3cc(C)no3)ccc2OC)CC1 ?
PTAP-TSG101 blk: inactive; HTT prom inh: -25.0%; GALK inhibitor: -1.0%; HTT-AS promoter: -11.2%; B2AR arrestin ag: inactive; NTMT1 inhibitor: 89.1µM*

How did COc1ccc(C2N=C(Nc3nc4ccccc4o3)NC3=C2C(=O)CCC3)cc1 (stereo not given) do in these assays?
NTMT1 inhibitor: 9.2%

What do the screens show for `Cc1cc2c(c(=O)o1)C=C1CC[C@H]([C@H](C)Cn3cnc(=N)c4[nH]cnc43)C[C@@H]1O2`?
NTMT1 inhibitor: 9.5%[57.5 µM]

Results for O=C(NCc1cccc(Cl)c1)C1CCCN(c2nn3cc(-c4ccc(F)cc4)nc3s2)C1 (stereo not given) ?
PTAP-TSG101 blk: inactive; HTT prom inh: 2.51µM*; GALK inhibitor: -5.7%; HTT-AS promoter: -70.2%; B2AR arrestin ag: inactive; NTMT1 inhibitor: 2.0%

What do the screens show for `CC(=O)Nc1sc2c(c1-c1ccc3nc[nH]c3c1)CCNC2`?
NTMT1 inhibitor: 50.1µM*

What do the screens show for `Cc1ccc(S(=O)(=O)Nc2ccc(C(=O)Nc3nc(-c4ccccc4)cs3)c(Cl)c2)cc1`?
NTMT1 inhibitor: 14.9%

How did CCCCn1c(CNC(=O)c2ccc(OC)cc2)nnc1SCC(=O)Nc1ccc(OC)cc1 do in these assays?
PTAP-TSG101 blk: inactive; HTT prom inh: -20.8%; GALK inhibitor: 0.0%; HTT-AS promoter: -22.1%; B2AR arrestin ag: inactive; NTMT1 inhibitor: inconclusive
